Assay [1] in a line: MultiTox-Fluor Cytotoxicity Assay - LYMP1-002 - Dead Cells (AID 960). Note: nearly all actives have a fitted effect of over 60% in size. In short, it runs like this: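 Human lymphoblastoid cells (LYMP1-002), 2500/well in complete medium, were exposed to compounds for 16 hr at 37 C. Dead-cell protease activity was read as bis-AAF-R110 fluorescence (Ex/Em 485/520), normalized to DMSO and 15 uM tetraoctylammonium bromide; AC50 from Hill fits.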

Assay [2] in a line: MultiTox-Fluor Cytotoxicity Assay - LYMP1-003 - Dead Cells (AID 961). Note: nearly all actives have a fitted effect of over 70% in size. In short, it runs like this: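 LYMP1-003 lymphoblastoid, 2500 cells/well, 5 hr settle then 16 hr cpd at 37 C; MultiTox-Fluor reagent 60 min RT; Ex/Em 485/520 dead-cell signal; norm. DMSO = 0%, 15 uM tetraoctylammonium bromide = 100%; Hill AC50.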
A short description of assay [3]: MultiTox-Fluor Cytotoxicity Assay - LYMP1-003 - Live Cells (AID 962). In short, it runs like this: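 LYMP1-003 human lymphoblastoid cells (2500/well) in complete medium were preincubated 5 hr at 37 C, then exposed to compounds for 16 hr at 37 C. Live-cell protease cleavage of GF-AFC read by fluorescence (Ex/Em 405/510); AC50 from Hill fits.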
Assay [4] is described as follows: Cell Viability - LYMP1-003 - Assay at 24 hr (AID 963). The procedure, abridged: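 Human lymphoblastoid LYMP1-003 cells (2500/well) were rested 5 hr at 37 C, then exposed to compounds in complete medium for 24 hr at 37 C. Cellular ATP was quantified by CellTiter-Glo luminescence, and AC50 values came from Hill fits of concentration-response data.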
Assay [5] is described as follows: Cell Viability - LYMP2-003 (AID 965).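 Note: cells exposed to compounds for 24 h before reading; nearly all actives have a fitted effect of over 50% in size.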 In short, it runs like this: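 Human lymphoblastoid cells (2500/well) were pre-incubated 5 hr at 37 C, then exposed to compounds over a concentration range for 24 hr at 37 C. Intracellular ATP was read by CellTiter-Glo luminescence; AC50 came from Hill-equation fits.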
A short description of assay [6]: Cell Viability - LYMP2-011 (AID 969). Note: nearly all actives have a fitted effect of over 60% in size. The procedure, abridged: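 Human lymphoblastoid cells (2500/well) were plated in complete medium, preincubated 5 hr at 37 C, then exposed to compounds for 24 hr at 37 C. Intracellular ATP was read by CellTiter-Glo luminescence, and AC50 came from Hill-equation concentration-response fits.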
Assay [7] in a line: Cell Viability - LYMP2-021 (AID 974).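 Note: compound exposure lasts 24 hours at 37 °C; nearly all actives have a fitted effect of over 55% in size.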 In short, it runs like this:
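Human lymphoblastoid cells (2500/well) were preincubated 5 hr at 37 C, then exposed to compounds for 24 hr at 37 C in complete medium. Intracellular ATP was read by CellTiter-Glo luminescence; AC50 came from Hill-equation fits of concentration-response data.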

A short description of assay [8]: Cell Viability - LYMP2-023 (AID 975). Note: nearly all actives have a fitted effect of over 55% in size. The procedure, abridged: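 Human lymphoblastoid cells (2500/well) were preincubated 5 hr at 37 C, then exposed to compounds for 24 hr at 37 C in complete medium. Cellular ATP was read by CellTiter-Glo luminescence, and AC50 came from Hill-equation fits.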
Assay [9] in a line: Cell Viability - LYMP2-025 (AID 976). The procedure, abridged:
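Human lymphoblastoid LYMP2-025 cells (2500/well) were pre-incubated 5 hr at 37 C, then treated with compounds for 24 hr at 37 C in complete medium. Viability was read as intracellular ATP by CellTiter-Glo luminescence; AC50 from Hill fits.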

Assay [10] can be described thus: Cell Viability - LYMP2-002 (AID 977).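 Note: compound exposure lasted 24 h at 37 °C.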 The procedure, abridged:
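Cytotoxicity is scored as concentration-dependent loss of cellular ATP in a human lymphoblastoid line after 24 hr compound treatment at 37 C. AC50 is obtained by modelling concentration-response data with the Hill equation.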

A short description of assay [11]: Cell Viability - LYMP2-010 (AID 981). Note: nearly all actives have a fitted effect of over 55% in size. The procedure, abridged:
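Human lymphoblastoid LYMP2-010 cells (2500/well) were preincubated 5 hr at 37 C, then exposed to compounds for 24 hr at 37 C in complete medium. Intracellular ATP was measured by CellTiter-Glo luminescence after 30 min at room temperature; AC50 from Hill-fitted concentration-response.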

Assay [12] is described as follows: Cell Viability - LYMP2-012 (AID 982).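 Note: cellular ATP by luciferase luminescence where a drop means cytotoxicity; cells exposed to compound for one day before reading; nearly all actives have a fitted effect of over 55% in size.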
A short description of assay [13]: Cell Viability - LYMP2-016 (AID 984). Note: nearly all actives have a fitted effect of over 55% in size. The procedure, abridged: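 Human lymphoblastoid cells (LYMP2-016), 2500/well in complete medium, preincubated 5 hr at 37 C, then compound-treated 24 hr at 37 C. Intracellular ATP read by CellTiter-Glo luminescence after 30 min at room temperature; AC50 from Hill-equation concentration-response fits.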
Assay [14] in a line: Cell Viability - LYMP2-018 (AID 985).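 Note: compound exposure lasted 24 hr at 37 °C; nearly all actives have a fitted effect of over 50% in size.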 The procedure, abridged: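 Human lymphoblastoid cells (2500/well) were pre-incubated 5 hr at 37 C, then exposed to compounds for 24 hr at 37 C in complete medium. Viability was read as intracellular ATP by CellTiter-Glo luminescence; AC50 values came from Hill-equation fits.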
The nature of assay [15]: Cell Viability - LYMP2-020 (AID 986). Note: nearly all actives have a fitted effect of over 55% in size. In short, it runs like this:
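Human lymphoblastoid cells, 2500/well, were pre-incubated 5 hr at 37 C, then exposed to compounds for 24 hr at 37 C in complete medium. Intracellular ATP was read by CellTiter-Glo luminescence, and AC50 was derived by Hill fitting of concentration-response data.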

The nature of assay [16]: Cell Viability - LYMP2-022 (AID 987). Note: nearly all actives have a fitted effect of over 55% in size. The procedure, abridged: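 Human lymphoblastoid cells, 2500/well, preincubated 5 hr at 37 C, then exposed to compounds over a concentration range for 24 hr at 37 C in complete medium. Viability read as intracellular ATP by CellTiter-Glo luminescence after 30 min at room temperature; AC50 from Hill fits.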
Assay [17] can be described thus: Cell Viability - LYMP2-024 (AID 988). Note: nearly all actives have a fitted effect of over 60% in size. The procedure, abridged: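 Human lymphoblastoid cells (2500/well) in complete medium were preincubated 5 hr at 37 C, then exposed to compounds for 24 hr at 37 C. Intracellular ATP was read by CellTiter-Glo luminescence; AC50 from Hill-equation fits of concentration-response data.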
The nature of assay [18]: Cell Viability - LYMP2-026 (AID 989). Note: nearly all actives have a fitted effect of over 50% in size. The procedure, abridged: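 Human lymphoblastoid cells (2500/well) in complete medium were preincubated 5 hr at 37 C, then exposed to compounds for 24 hr at 37 C. Cellular ATP was read by CellTiter-Glo luminescence; AC50 from Hill-equation fits of concentration-response data.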
Assay [19] is described as follows: Cell Viability - LYMP1-002 - Assay at 24 hr (AID 993). The procedure, abridged: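 Human lymphoblastoid LYMP1-002 cells, 2500/well in complete medium, were treated with compounds for 24 h at 37 C; intracellular ATP was read by CellTiter-Glo luminescence. AC50 values came from Hill-equation fits of qHTS concentration-response data.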
The nature of assay [20]: Cell Viability - LYMP1-002 - Assay at 40 hr (AID 994). Note: nearly all actives have a fitted effect of over 60% in size. In short, it runs like this: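 Human lymphoblastoid cells, 2500/well in complete medium, were preincubated 5 hr at 37 C, then exposed to compounds for 40 hr at 37 C. Intracellular ATP was read by CellTiter-Glo luminescence after 30 min at room temperature; AC50 from Hill-equation fits.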

Molecules are shown by their SMILES. Inconclusive results are not listed. Activity calls are given as the source filed them. Calls come from the whole dose curve; as a rule, active = well fitted curve in the direction sought with a large enough effect; inconclusive = small, poorly fitted or top-dose-only effect, or another doubt; inactive = no such curve, though single readings can be large; an effect the other way counts as inactive or inconclusive.
Potency is the fitted concentration of half-maximal effect.

For `COC(=O)NC(=S)Nc1ccccc1NC(=S)NC(=O)OC`, the Potency entry in assay [1], in [2], in assay [3], in [4], in [5] and in [6] was “inactive” throughout. The Potency result in [7], in assay [8], in assay [9], in assay [10], in [11] and in assay [12] was “inactive” throughout. The Potency entry in assay [13], in assay [14], in assay [15], in [16], in [17] and in [18] was “inactive” in each case. Besides, the Potency entry in assay [19] and in assay [20] was “inactive” each time.

As for `COP(=S)(OC)Oc1ccc([N+](=O)[O-])cc1`, the Potency result in [1], in assay [2], in [3], in assay [4], in assay [5] and in assay [6] was “inactive” each time. Also, the Potency result in [7], in assay [8], in assay [9], in [10], in assay [11] and in assay [12] was “inactive” each time. Also, the Potency result in assay [13], in assay [14], in assay [15], in [16], in assay [17] and in assay [18] was “inactive” throughout. Further, the Potency result in assay [19] and in [20] was “inactive” each time.

`CCCCCCCCCc1ccc(O)cc1`: the Potency was 25.1 µM (active) in assay [1] and 39.8 µM (active) in assay [2]. Moreover, the Potency entry in assay [3], in [4], in [5], in [6], in assay [7] and in [8] was “inactive” each time. Further, the Potency result in assay [9], in assay [10], in assay [11], in assay [12], in assay [13] and in [14] was “inactive” each time. Also, the Potency result in [15], in [16], in [17], in assay [18], in [19] and in assay [20] was “inactive” throughout.

Consider `C/C=C/c1ccc2c(c1)OCO2`, for which the Potency result in [1], in assay [2], in assay [3], in [4], in assay [5] and in assay [6] was “inactive” in each case. Moreover, the Potency result in assay [7], in [8], in assay [9], in [10], in assay [11] and in assay [12] was “inactive” in each case. The Potency result in [13], in assay [14], in assay [15], in assay [16], in assay [17] and in [18] was “inactive” in each case. In addition, the Potency entry in assay [19] and in assay [20] was “inactive” each time.

Turning to `O=C(O)COc1ccc(Cl)cc1Cl`, the Potency result in assay [1], in [2], in [3], in [4], in [5] and in assay [6] was “inactive” in each case. The Potency result in [7], in assay [8], in assay [9], in assay [10], in [11] and in assay [12] was “inactive” each time. For the same compound, the Potency result in [13], in [14], in assay [15], in [16], in assay [17] and in [18] was “inactive” in each case. The Potency result in assay [19] and in assay [20] was “inactive” in each case.

Take `ClC1=C(Cl)C2(Cl)C3C4CC(C5OC45)C3C1(Cl)C2(Cl)Cl` (stereo not given): the Potency is 20 µM (active) in [1]; 10 µM (active) in assay [2]; 12.6 µM (active) in assay [3]; 25.1 µM (active) in assay [4]; 25.1 µM (active) in assay [5]; 39.8 µM (active) in [6]. The Potency in [7] is 39.8 µM (active); in assay [8] it was 39.8 µM (active); in assay [9], 50.1 µM (active); in assay [10], 31.6 µM (active); in assay [11], 50.1 µM (active); in [12], 39.8 µM (active). Besides, the Potency in assay [13] is 50.1 µM (active); in assay [14], 39.8 µM (active); in assay [15], 31.6 µM (active); in [16] it was 39.8 µM (active); in assay [17], 39.8 µM (active); in assay [18] it was 39.8 µM (active). For the same compound, the Potency in [19] and in assay [20] was 12.6 µM (active) throughout.

With `O=C1C(Cl)=C(Cl)C(=O)C(Cl)=C1Cl`, the Potency in [1] is 15.8 µM (active); in [2], 25.1 µM (active); in assay [3], 50.1 µM (active); in assay [4], 31.6 µM (active); in assay [5], 20 µM (active); in assay [6], 25.1 µM (active). In addition, the Potency in assay [7] is 12.6 µM (active); in assay [8], 25.1 µM (active); in assay [9] it was 50.1 µM (active); in assay [10], 25.1 µM (active); in assay [11], 12.6 µM (active); in assay [12], 15.8 µM (active). In addition, the Potency is 25.1 µM (active) in assay [13]; 39.8 µM (active) in assay [14]; 12.6 µM (active) in [15]; 15.8 µM (active) in [16]; 10 µM (active) in [17]; 25.1 µM (active) in [18]. Also, the Potency in [19] and in assay [20] was 39.8 µM (active) throughout.

For the origin of these results see PubChem BioAssay (NCATS).
